Laboratory results as given in ChEMBL document CHEMBL1961873, “Compounds: GSK PKIS; Assays: Nanosyn kinase panel” (2012).

Experiments:
[1] = biological target: Tyrosine-protein kinase receptor UFO (Homo sapiens) (UniProt P30530); conditions: at 1 µM
[2] = biological target: Tyrosine-protein kinase Blk (Homo sapiens) (UniProt P51451); conditions: at 0.1 µM
[3] = biological target: Tyrosine-protein kinase Blk (Homo sapiens) (UniProt P51451); conditions: at 1 µM
[4] = biological target: T1, Cytoplasmic tyrosine-protein kinase BMX (Homo sapiens) (UniProt P51813); conditions: at 0.1 µM
T1 sequence (whole entry): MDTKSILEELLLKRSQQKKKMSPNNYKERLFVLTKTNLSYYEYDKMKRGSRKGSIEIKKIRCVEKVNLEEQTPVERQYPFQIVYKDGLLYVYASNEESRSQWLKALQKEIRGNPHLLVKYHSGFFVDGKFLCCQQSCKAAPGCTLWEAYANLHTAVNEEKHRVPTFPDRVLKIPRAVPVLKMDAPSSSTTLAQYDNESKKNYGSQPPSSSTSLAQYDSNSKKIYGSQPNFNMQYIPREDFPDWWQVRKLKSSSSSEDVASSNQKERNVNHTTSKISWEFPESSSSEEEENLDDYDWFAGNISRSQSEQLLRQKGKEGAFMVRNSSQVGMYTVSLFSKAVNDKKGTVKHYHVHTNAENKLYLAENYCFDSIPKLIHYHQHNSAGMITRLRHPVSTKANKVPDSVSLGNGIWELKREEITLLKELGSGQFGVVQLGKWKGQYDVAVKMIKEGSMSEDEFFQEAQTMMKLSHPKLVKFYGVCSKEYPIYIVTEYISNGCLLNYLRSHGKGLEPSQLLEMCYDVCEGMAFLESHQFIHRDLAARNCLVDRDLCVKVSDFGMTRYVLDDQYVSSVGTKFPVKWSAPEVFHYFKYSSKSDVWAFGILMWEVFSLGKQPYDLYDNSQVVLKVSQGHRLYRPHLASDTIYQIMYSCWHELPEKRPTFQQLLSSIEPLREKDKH

[5] = biological target: T1, Cytoplasmic tyrosine-protein kinase BMX (Homo sapiens); conditions: at 1 µM
[6] = biological target: Protein-tyrosine kinase 6 (Homo sapiens) (UniProt Q13882); conditions: at 0.1 µM
[7] = biological target: Protein-tyrosine kinase 6 (Homo sapiens) (UniProt Q13882); conditions: at 1 µM
[8] = biological target: Tyrosine-protein kinase BTK (Homo sapiens) (UniProt Q06187); conditions: at 0.1 µM
[9] = biological target: Tyrosine-protein kinase BTK (Homo sapiens) (UniProt Q06187); conditions: at 1 µM
[10] = biological target: Tyrosine-protein kinase CSK (Homo sapiens) (UniProt P41240); conditions: at 0.1 µM;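 further: value given is the averaged percent inhibition of CSK kinase activity, from the GSK PKIS kinase inhibitor set screening panel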
Sequence of Tyrosine-protein kinase CSK (Homo sapiens) (P41240 2-450 limits assumed): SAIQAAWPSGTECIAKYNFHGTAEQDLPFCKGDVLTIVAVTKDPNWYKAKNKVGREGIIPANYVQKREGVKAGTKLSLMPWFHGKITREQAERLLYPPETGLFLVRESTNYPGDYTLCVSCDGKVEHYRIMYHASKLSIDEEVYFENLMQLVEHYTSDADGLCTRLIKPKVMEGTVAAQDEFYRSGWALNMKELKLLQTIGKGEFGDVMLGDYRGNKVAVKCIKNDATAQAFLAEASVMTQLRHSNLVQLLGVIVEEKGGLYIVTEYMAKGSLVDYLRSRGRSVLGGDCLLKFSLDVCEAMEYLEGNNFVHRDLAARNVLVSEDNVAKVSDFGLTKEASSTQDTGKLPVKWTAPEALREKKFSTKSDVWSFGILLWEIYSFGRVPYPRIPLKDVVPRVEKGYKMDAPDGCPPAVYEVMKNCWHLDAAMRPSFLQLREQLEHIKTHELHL

Sequence of Tyrosine-protein kinase BTK (Homo sapiens) (Q06187 whole entry): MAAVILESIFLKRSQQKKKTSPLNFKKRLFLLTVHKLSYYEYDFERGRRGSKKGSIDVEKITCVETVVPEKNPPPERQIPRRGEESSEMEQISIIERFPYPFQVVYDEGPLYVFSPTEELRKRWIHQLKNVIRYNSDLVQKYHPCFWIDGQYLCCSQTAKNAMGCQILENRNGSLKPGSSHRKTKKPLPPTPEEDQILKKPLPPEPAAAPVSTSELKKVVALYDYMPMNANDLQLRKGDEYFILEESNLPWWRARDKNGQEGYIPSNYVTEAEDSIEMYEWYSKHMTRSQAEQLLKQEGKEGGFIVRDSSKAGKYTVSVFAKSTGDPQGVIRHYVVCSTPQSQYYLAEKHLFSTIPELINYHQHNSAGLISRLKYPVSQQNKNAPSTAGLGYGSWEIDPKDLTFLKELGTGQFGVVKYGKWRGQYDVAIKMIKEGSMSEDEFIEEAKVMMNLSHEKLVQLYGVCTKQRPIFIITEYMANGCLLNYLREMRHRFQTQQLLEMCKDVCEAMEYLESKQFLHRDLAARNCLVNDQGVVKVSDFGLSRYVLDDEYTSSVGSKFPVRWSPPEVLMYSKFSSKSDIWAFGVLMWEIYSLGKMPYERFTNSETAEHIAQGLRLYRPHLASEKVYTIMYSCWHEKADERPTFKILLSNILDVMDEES
Sequence of Tyrosine-protein kinase receptor UFO (Homo sapiens) (P30530 whole entry): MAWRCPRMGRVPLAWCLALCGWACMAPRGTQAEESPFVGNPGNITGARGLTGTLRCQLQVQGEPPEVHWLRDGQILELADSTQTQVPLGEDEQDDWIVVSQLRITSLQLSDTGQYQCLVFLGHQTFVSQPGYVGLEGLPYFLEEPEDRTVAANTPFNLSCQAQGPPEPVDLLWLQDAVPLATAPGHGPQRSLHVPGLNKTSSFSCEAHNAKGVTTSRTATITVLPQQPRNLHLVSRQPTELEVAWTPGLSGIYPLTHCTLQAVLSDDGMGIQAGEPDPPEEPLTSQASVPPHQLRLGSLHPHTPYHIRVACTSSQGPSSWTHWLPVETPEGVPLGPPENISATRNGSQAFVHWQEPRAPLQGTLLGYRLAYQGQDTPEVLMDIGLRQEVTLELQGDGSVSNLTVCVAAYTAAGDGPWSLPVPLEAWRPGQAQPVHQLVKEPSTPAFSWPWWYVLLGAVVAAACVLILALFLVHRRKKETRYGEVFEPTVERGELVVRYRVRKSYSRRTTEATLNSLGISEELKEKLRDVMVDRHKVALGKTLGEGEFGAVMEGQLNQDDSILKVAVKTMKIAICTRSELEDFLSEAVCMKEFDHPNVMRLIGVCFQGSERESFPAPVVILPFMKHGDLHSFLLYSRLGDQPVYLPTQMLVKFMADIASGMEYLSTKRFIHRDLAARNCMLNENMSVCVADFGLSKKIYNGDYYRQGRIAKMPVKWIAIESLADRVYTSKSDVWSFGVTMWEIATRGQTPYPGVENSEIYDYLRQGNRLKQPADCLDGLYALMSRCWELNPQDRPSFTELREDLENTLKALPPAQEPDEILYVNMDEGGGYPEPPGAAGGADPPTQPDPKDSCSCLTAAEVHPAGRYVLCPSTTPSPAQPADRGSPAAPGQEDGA
Sequence of Tyrosine-protein kinase Blk (Homo sapiens) (P51451 2-505 limits assumed): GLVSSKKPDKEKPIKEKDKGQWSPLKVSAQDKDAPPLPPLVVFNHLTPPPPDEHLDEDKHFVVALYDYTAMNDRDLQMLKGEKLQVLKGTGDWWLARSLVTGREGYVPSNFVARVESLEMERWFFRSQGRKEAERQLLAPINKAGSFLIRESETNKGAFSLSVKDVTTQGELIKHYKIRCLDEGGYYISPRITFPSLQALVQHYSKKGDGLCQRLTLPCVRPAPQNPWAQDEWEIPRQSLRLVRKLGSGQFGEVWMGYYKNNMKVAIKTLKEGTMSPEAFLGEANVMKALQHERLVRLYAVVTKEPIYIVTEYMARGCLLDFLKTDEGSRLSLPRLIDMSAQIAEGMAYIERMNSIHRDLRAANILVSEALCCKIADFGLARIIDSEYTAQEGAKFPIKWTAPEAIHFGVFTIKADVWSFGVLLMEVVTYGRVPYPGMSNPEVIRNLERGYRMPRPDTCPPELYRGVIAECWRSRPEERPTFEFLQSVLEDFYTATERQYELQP
Sequence of Protein-tyrosine kinase 6 (Homo sapiens) (Q13882 whole entry, looked up): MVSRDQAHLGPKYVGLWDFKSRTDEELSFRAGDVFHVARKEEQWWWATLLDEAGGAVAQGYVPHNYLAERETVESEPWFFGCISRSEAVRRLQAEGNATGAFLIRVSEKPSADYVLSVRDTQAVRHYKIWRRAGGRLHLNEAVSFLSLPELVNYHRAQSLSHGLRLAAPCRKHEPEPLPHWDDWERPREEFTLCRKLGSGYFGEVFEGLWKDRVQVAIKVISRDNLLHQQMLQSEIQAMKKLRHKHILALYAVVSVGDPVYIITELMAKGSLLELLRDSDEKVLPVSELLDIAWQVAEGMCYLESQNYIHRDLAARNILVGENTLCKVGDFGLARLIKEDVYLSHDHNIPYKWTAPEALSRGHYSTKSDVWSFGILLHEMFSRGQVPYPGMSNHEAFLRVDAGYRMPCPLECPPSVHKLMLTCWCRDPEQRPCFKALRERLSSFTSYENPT

| Structure (SMILES) | inhibition [1] [%] | inhibition [2] [%] | inhibition [3] [%] | inhibition [4] [%] | inhibition [5] [%] | inhibition [6] [%] | inhibition [7] [%] | inhibition [8] [%] | inhibition [9] [%] | inhibition [10] [%] |
| --- | --- | --- | --- | --- | --- | --- | --- | --- | --- | --- |
| CCN1CCC(CC(=O)Nc2n[nH]c3nnc(-c4cccc(F)c4F)cc23)CC1 | 0.83 | 3.37 | 3.76 | 1.54 | 1.09 | 2.53 | 1.16 | 0.54 | 1.15 | -1.69 |
| N#Cc1c(NC(=O)CN2CCOCC2)sc2c1CCCC2 | -0.41 | 3.64 | 3.64 | -0.4 | 3.55 | 0.26 | 6.1 | 0.98 | 3.11 | 6.19 |
| Cc1cccc(Nc2ncc(-c3ccccc3)o2)c1 | -3.9 | 3.13 | 6.39 | 4.13 | 6.25 | 2.06 | 0.15 | 0.69 | 1.31 | 1.12 |
| c1ccc(COc2ccc(Nc3ncnc4ccc(-c5ccco5)cc34)cc2)cc1 | 2.06 | 1.56 | 3.68 | -1 | 2.02 | 1.6 | 2.35 | 0.63 | 1.73 | 0.39 |
| c1ccc(-c2nc3n(c2-c2ccc4c(c2)OCO4)CCC3)nc1 | -5.46 | 0.54 | 3.25 | -1.29 | 1 | 0.9 | 2.26 | -0.42 | -1.35 | 1.01 |
| N#Cc1c(NC(=O)c2ccc(F)cc2)sc2c1CCCC2 | -1.26 | 0.68 | 1.75 | 1.31 | 0.33 | -0.11 | -2 | -1.3 | -0.45 | 1.81 |
| CCNC(=O)O[C@H]1CN[C@H](C#Cc2cc3ncnc(Nc4ccc(OCc5cccc(F)c5)c(Cl)c4)c3s2)C1 | -3.57 | 2.3 | 2.43 | -0.06 | 2.73 | 3.17 | 5.56 | 1.15 | 1.29 | 5.58 |
| CCN(CC)S(=O)(=O)c1ccc(OC)c(Nc2ncc(-c3ccccc3)o2)c1 | -0.53 | 3.51 | 31.4 | -2.19 | 7.38 | -0.82 | 3.3 | 2.59 | 3.38 | 1.59 |
| NS(=O)(=O)c1ccc(N/N=C2\C(=O)Nc3ccc4ncccc4c32)cc1 | 36.8 | 8.45 | 60 | 6.88 | 25.3 | 5.86 | 31.9 | 1.8 | 13 | 1.66 |
| COc1ccc2[nH]c3c4[nH]c5ccc(OC)cc5c4c4c(c3c2c1)C(=O)NC4=O | 40 | 6.14 | 36.5 | -2.69 | 16.6 | 6.37 | 19.6 | 0.07 | 8.32 | 4.3 |
| CC(C)(CO)CNC(=O)c1ccc2c(c1)/C(=N/Nc1ccc(S(N)(=O)=O)cc1)C(=O)N2 | 6.57 | -0.9 | 10.8 | -1.83 | 0.67 | -2.27 | -0.34 | 0.27 | -2.23 | 0.77 |
| c1cc(-c2cnn3nc(N4CCOCC4)ccc23)nc(NC2CC2)n1 | -5.65 | 2.34 | 7.51 | 0.89 | 2.31 | 6.35 | 7.89 | 1.63 | 2.33 | 10.8 |
| NS(=O)(=O)c1ccc(Nc2ncc(-c3ccccc3)o2)cc1 | -3.58 | 2.41 | 4.76 | 0.13 | 5.05 | 4.11 | 4.41 | 0 | 1.06 | 6.51 |
| COc1ccc(-c2cc(-c3c[nH]nc3-c3ccccn3)ccn2)cc1 | -5.64 | 4.09 | 3.9 | -1.41 | 5.27 | 6.49 | 7.25 | 2.09 | 1.28 | 7.77 |
| CN1CCC(n2cnc(-c3ccc(F)cc3)c2-c2ccnc(N)n2)CC1 | 0.24 | 1.67 | 6.71 | 3.52 | 4.58 | 3.49 | 8.09 | 0.47 | 0.93 | 7.73 |
| Fc1ccc(-c2cc(-c3c[nH]nc3-c3ccccn3)ccn2)cc1 | -8.99 | 2.97 | 2.43 | -2.56 | 3.99 | 5.01 | 7.81 | 0.31 | -1.93 | 5.1 |
| CCCN1CCC(c2ccc(Nc3nc(Nc4cc(F)ccc4C(N)=O)c4cc[nH]c4n3)c(OC)c2)CC1 | 66 | 3.5 | 8.52 | 3.68 | 6.36 | 13.5 | 64.8 | -1.53 | -1.71 | 1.38 |

| Structure (SMILES) | inhibition [1] [%] | inhibition [2] [%] | inhibition [3] [%] | inhibition [4] [%] | inhibition [5] [%] | inhibition [6] [%] | inhibition [7] [%] | inhibition [8] [%] | inhibition [9] [%] | inhibition [10] [%] |
| --- | --- | --- | --- | --- | --- | --- | --- | --- | --- | --- |
| CC(=O)Nc1cccc(C#Cc2cncnc2Nc2ccc(OCc3cccc(F)c3)c(Cl)c2)c1 | 1.6 | 2.4 | 1.37 | 0.73 | 4.15 | 1.35 | 1.55 | 2.74 | 5.12 | 5.08 |
| COc1cc(/C=N/Nc2ncnc3[nH]ncc23)ccc1O | -3.87 | 9.75 | 59.7 | 2.08 | 32.4 | 5.52 | 30.3 | 1.57 | 7.64 | 7.17 |
| COc1ccc(CNC(=O)c2ccc(-c3cc(-c4nnc(C)o4)ccc3C)cc2)cc1 | 2.74 | 2.54 | 0.87 | -0.31 | 0.63 | 0.56 | 4.1 | 0.04 | 2.36 | 3.65 |
| Fc1ccc(-c2nn3ccccc3c2-c2ccncc2)cc1 | 0.78 | 0.92 | 2.66 | -1.75 | 1.42 | -1.18 | 7.58 | -2.02 | -1.29 | -0.04 |
| NC(=O)c1sc(-n2cnc3ccc(C(F)(F)F)cc32)cc1OCc1ccccc1Br | -3.8 | 2.51 | 3.45 | 1.05 | 2.91 | 3.76 | 5.16 | -0.59 | -2.44 | 4.79 |
| CCn1c(-c2nonc2N)nc2ccccc21 | 0.96 | 1.38 | 3.02 | -0.5 | 3.8 | 4.51 | 3.44 | 1.6 | 2.63 | 2.25 |
| CCn1cc(-c2ccnc3[nH]ccc23)c(-c2cccc(NC(=O)Nc3ccc(OCc4ccccc4)cc3)c2)n1 | 0.9 | 2.54 | 18.7 | 1.09 | -0.27 | 3.04 | 16.2 | 0.34 | 3.3 | -0.47 |
| Fc1cccc(COc2ccc(Nc3ncnc4sc(-c5ccco5)cc34)cc2Cl)c1 | -6.25 | 4 | 3.74 | 2.98 | 2.36 | 3.39 | 3.91 | -1.13 | 1.35 | -0.1 |
| Cc1ccc2c(-c3ccnc(Nc4ccccc4)n3)c(-c3ccc(F)cc3)nn2n1 | -3.51 | 6.22 | 49 | 3.36 | 42.7 | 15.2 | 63.4 | 2.84 | 6.06 | 3.99 |
| Cc1cccc2c1NC(=O)/C2=N\Nc1ccc(S(N)(=O)=O)cc1 | -0.34 | 1.72 | 5.96 | -0.08 | 2.79 | 0.03 | 1.67 | 1.48 | 1.48 | 3.78 |
| CC(C)COC(=O)c1ccc2c(c1)/C(=C/Nc1ccc(S(N)(=O)=O)cc1)C(=O)N2 | 13.2 | 1.11 | 28.6 | 0.73 | -1.5 | -2.24 | -2.63 | -1.47 | -1.1 | -2.24 |
| Nc1nc(-c2cccc(Cl)c2)c(-c2ccc3ncccc3n2)s1 | -8.66 | 3.51 | 7.22 | 2.53 | 5.31 | 5.86 | 10.6 | 0.83 | -0.84 | 5.57 |
| Nc1ncc(-c2cccc(S(N)(=O)=O)c2)c2scc(-c3ccc(F)c(Cl)c3)c12 | -2.44 | 5.6 | 28.2 | 14.5 | 56.5 | 7.08 | 47.5 | 3.15 | 25.1 | 23.1 |
| O=S(=O)(CCNCc1ccc(-c2ccc3ncnc(Nc4ccc(OCc5cccc(F)c5)c(Cl)c4)c3c2)o1)c1ccccc1 | -5.93 | 2.67 | 6.67 | 5.7 | 6.77 | 6.2 | 6.15 | -0.83 | 1.59 | 7.31 |
| CCOc1ccc2c(-c3ccnc(Nc4cccc(C(F)(F)F)c4)n3)cnn2n1 | -0.78 | 2.21 | 3.22 | 3.34 | 1.94 | -0.32 | 0.97 | 0.07 | 1.18 | 1.57 |
| CC(=O)NCc1cccc(C#Cc2cncnc2Nc2ccc(OCc3cccc(F)c3)c(Cl)c2)c1 | 0.14 | -0.03 | 0.29 | 2.32 | 0.07 | 0.12 | 3.96 | -1.42 | -0.78 | -0.86 |
| COc1cccc(-n2ncc3c(N/N=C/c4ccc(F)cc4)ncnc32)c1 | -3.79 | 4.91 | 18.2 | -0.31 | 13 | 4.36 | 5.54 | 1.48 | 1.13 | 3.3 |
